Measurements as given in PubChem BioAssay (NCI).
The panel holds about 79,000 compounds, 15% with a hit somewhere; the sample as a whole holds those more often. The source made the active and inactive calls. Cut-off read from the data, not from the text of the source: active = growth inhibition above about 70%; inactive = the rest.

Experiments:
[1] = NCI Yeast Anticancer Drug Screen. Data for the rad52 strain (AID 147);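 note: 0% = growth of vehicle-treated control cultures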; conditions: S. cerevisiae rad52 mutant growth inhibition, active compounds read high
Method in brief: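 Vehicle-treated cultures served as the reference for growth inhibition of compound-exposed yeast bearing a DNA repair mutation.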

[2] = NCI Yeast Anticancer Drug Screen. Data for the wt1 strain (AID 149);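 note: 0% = growth of vehicle-treated wt1 cultures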; conditions: S. cerevisiae wt1 strain (SPY 50644) growth inhibition, active compounds read high
Method in brief: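 Measured: growth of wt1 yeast under compound versus vehicle treatment, reported as inhibition.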

[3] = NCI Yeast Anticancer Drug Screen. Data for the rad50EPP+ strain (AID 151);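 note: 0% = growth of vehicle-treated control cultures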; conditions: S. cerevisiae rad50 mutant strain, active compounds read high
Method in brief: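 In this screen, rad50EPP+ yeast were exposed to compounds. Growth inhibition was scored against vehicle-treated controls.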

[4] = NCI Yeast Anticancer Drug Screen. Data for the mgt1 strain (AID 153); conditions: S. cerevisiae mgt1 mutant growth inhibition, active compounds read high
Method in brief: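 mgt1 strain exposed; growth vs vehicle control recorded as inhibition.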

[5] = NCI Yeast Anticancer Drug Screen. Data for the rad50 strain (AID 155);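 note: 0% = growth of vehicle-only cultures of the same strain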; conditions: S. cerevisiae rad50 strain growth inhibition, active compounds read high
Method in brief: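 Growth of the mutant yeast was measured after compound exposure and referenced to vehicle-treated cultures.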

[6] = NCI Yeast Anticancer Drug Screen. Data for the mec2-1 strain (AID 157); conditions: S. cerevisiae mec2-1 strain, active compounds read high
Method in brief: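 Vehicle-treated cultures served as reference for growth inhibition of compound-exposed mec2-1 yeast.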

[7] = NCI Yeast Anticancer Drug Screen. Data for the rad14 strain (AID 159);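 note: 0% = growth of vehicle-treated control cultures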; conditions: S. cerevisiae rad14 strain growth inhibition, active compounds read high
Method in brief: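 Here, inhibition of yeast growth was measured after compound exposure, using a strain with a genetic defect in DNA damage repair and vehicle-treated cultures as the reference.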

[8] = NCI Yeast Anticancer Drug Screen. Data for the sgs1 mgt1 strain (AID 161);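 note: 0% = growth of cultures given vehicle only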; conditions: S. cerevisiae sgs1 mgt1 strain, active compounds read high
Method in brief: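 Inhibition of yeast growth, normalised to vehicle-treated controls, is reported for a strain bearing genetic alterations in DNA damage repair.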

[9] = NCI Yeast Anticancer Drug Screen. Data for the CLN2oe strain (AID 163);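 note: 0% = growth of vehicle-only control cultures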; conditions: S. cerevisiae CLN2oe strain, active compounds read high
Method in brief: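 Inhibition relative to vehicle-treated yeast is reported. Cells: strain with genetic alteration in cell-cycle control, grown with compound.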

[10] = NCI Yeast Anticancer Drug Screen. Data for the cln2 rad14 strain (AID 165);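 note: 0% = growth equal to vehicle treated cultures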; conditions: S. cerevisiae cln2 rad14 strain, active compounds read high
Method in brief: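 Each compound was tested on cln2 rad14 yeast. Inhibition of growth was calculated against vehicle-exposed controls.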

[11] = NCI Yeast Anticancer Drug Screen. Data for the bub3 strain (AID 167); conditions: S. cerevisiae bub3 mutant strain, active compounds read high
Method in brief: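 Whole-cell yeast assay. The mutant strain was incubated with compounds, and growth inhibition was determined by comparison with vehicle-treated cells.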

[12] = NCI Yeast Anticancer Drug Screen. Data for the wt2 strain (AID 169);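 note: 0% = growth of vehicle-treated yeast cultures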; conditions: S. cerevisiae wt2 strain growth inhibition, active compounds read high
Method in brief: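 Inhibition of yeast growth was determined after compound treatment, normalised to controls receiving only vehicle.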

[13] = NCI Yeast Anticancer Drug Screen. Data for the mlh1 strain (AID 171);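 note: 0% = growth of vehicle-treated control cultures of the same strain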; conditions: S. cerevisiae mlh1 strain growth inhibition, active compounds read high
Method in brief: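 Vehicle-normalised growth inhibition of a repair- or checkpoint-altered yeast strain following compound treatment.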

[14] = NCI Yeast Anticancer Drug Screen. Data for the sgs1 strain (AID 173);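 note: 0% = growth of vehicle-only control cultures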; conditions: S. cerevisiae sgs1 mutant, active compounds read high
Method in brief: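 Screen format: yeast with repair or checkpoint alterations, compound exposure, growth read relative to vehicle.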

[15] = NCI Yeast Anticancer Drug Screen. Data for the mlh1 rad18 strain (AID 175); conditions: S. cerevisiae mlh1 rad18 strain growth inhibition, active compounds read high
Method in brief: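 Vehicle-treated cultures served as the reference for growth inhibition in a yeast strain carrying DNA damage repair alterations exposed to each compound.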

[16] = NCI Yeast Anticancer Drug Screen. Data for the rad18 strain (AID 177); conditions: S. cerevisiae rad18 mutant growth inhibition, active compounds read high
Method in brief: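 Test articles were incubated with altered yeast defective in DNA damage repair. Results are given as inhibition of growth versus vehicle.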

[17] = at 5.0 µM (retest, dose inferred, filed as 0.5)
[18] = at 50.0 µM (retest, dose inferred, filed as 5.0)

Measured: growth inhibition

COC(=O)C1=C(C)NC(C)=C(C(=O)OC)C1c1cccc(/[N+]([O-])=C/c2ccccc2)c1
inactive: [1]; at 1.2 µM 1% | [1]; at 3.7 µM 2% | [1]; at 11.0 µM 9% | [1]; at 33.0 µM 23% | [2]; at 1.2 µM 2% | [2]; at 3.7 µM 4% | [2]; at 11.0 µM 8% | [2]; at 33.0 µM 18% | [2]; at 100.0 µM 50% | [3]; at 1.2 µM -1% | [3]; at 3.7 µM -3% | [3]; at 11.0 µM -4% | [3]; at 33.0 µM 1% | [3]; at 100.0 µM 15% | [4]; at 1.2 µM 1% | [4]; at 3.7 µM 4% | [4]; at 11.0 µM 13% | [4]; at 33.0 µM 33% | [5]; at 1.2 µM -3% | [5]; at 3.7 µM -9% | [5]; [17] 11% | [5]; at 11.0 µM -9% | [5]; at 33.0 µM 29% | [5]; [18] 35% | [5]; at 50.0 µM 64.8% | [6]; at 1.2 µM 3% | [6]; at 3.7 µM 5% | [6]; [17] 11% | [6]; at 11.0 µM 13% | [6]; at 33.0 µM 34% | [6]; [18] 25% | [6]; at 50.0 µM 40.5% | [7]; at 1.2 µM 2% | [7]; at 3.7 µM 4% | [7]; at 11.0 µM 16% | [7]; at 33.0 µM 34% | [8]; [17] 51% | [8]; [18] 50% | [8]; at 50.0 µM 51.1% | [9]; at 1.2 µM 4% | [9]; at 3.7 µM 6% | [9]; at 11.0 µM 13% | [9]; at 33.0 µM 33% | [10]; [17] 6% | [10]; [18] 33% | [10]; at 50.0 µM 44.8% | [11]; at 1.2 µM 1% | [11]; at 3.7 µM 4% | [11]; [17] 43% | [11]; at 11.0 µM 10% | [11]; at 33.0 µM 30% | [11]; at 50.0 µM 59.6% | [12]; at 1.2 µM 0% | [12]; at 3.7 µM 1% | [12]; at 11.0 µM 8% | [12]; at 33.0 µM 32% | [13]; at 1.2 µM 3% | [13]; at 3.7 µM 3% | [13]; at 11.0 µM 12% | [13]; at 33.0 µM 39% | [14]; at 1.2 µM 1% | [14]; at 3.7 µM 5% | [14]; at 11.0 µM 12% | [15]; [17] 4% | [15]; [18] 40% | [15]; at 50.0 µM 66% | [16]; at 1.2 µM 2% | [16]; at 3.7 µM 7% | [16]; at 11.0 µM 17% | [16]; at 33.0 µM 48%
active: [1]; at 100.0 µM 90% | [4]; at 100.0 µM 96% | [5]; at 100.0 µM 83% | [6]; at 100.0 µM 83% | [7]; at 100.0 µM 92% | [9]; at 100.0 µM 74% | [11]; [18] 79% | [11]; at 100.0 µM 91% | [12]; at 100.0 µM 95% | [13]; at 100.0 µM 96% | [14]; at 33.0 µM 71% | [14]; at 100.0 µM 96% | [16]; at 100.0 µM 93%

O=[N+]([O-])c1ccc(=S)[nH]c1
active: [1]; at 100.0 µM 93% | [2]; at 100.0 µM 78% | [3]; at 33.0 µM 85% | [3]; at 100.0 µM 97% | [4]; at 100.0 µM 93% | [5]; [18] 99% | [5]; at 50.0 µM 98.8% | [5]; at 100.0 µM 86% | [6]; [18] 88% | [6]; at 50.0 µM 99.4% | [6]; at 100.0 µM 99% | [7]; at 100.0 µM 99% | [8]; [18] 100% | [8]; at 50.0 µM 98.2% | [11]; [18] 98% | [11]; at 50.0 µM 99.3% | [11]; at 100.0 µM 98% | [12]; at 100.0 µM 93% | [13]; at 100.0 µM 96% | [14]; at 33.0 µM 76% | [14]; at 100.0 µM 99% | [15]; [18] 99% | [15]; at 50.0 µM 93.1% | [16]; at 100.0 µM 94%
inactive: [1]; at 1.2 µM 1% | [1]; at 3.7 µM 0% | [1]; at 11.0 µM -1% | [1]; at 33.0 µM 49% | [2]; at 1.2 µM -1% | [2]; at 3.7 µM -2% | [2]; at 11.0 µM -6% | [2]; at 33.0 µM 13% | [3]; at 1.2 µM 0% | [3]; at 3.7 µM -2% | [3]; at 11.0 µM 23% | [4]; at 1.2 µM -3% | [4]; at 3.7 µM -2% | [4]; at 11.0 µM 1% | [4]; at 33.0 µM 34% | [5]; at 1.2 µM 0% | [5]; at 3.7 µM -6% | [5]; [17] -5% | [5]; at 11.0 µM -5% | [5]; at 33.0 µM 28% | [6]; at 1.2 µM -2% | [6]; at 3.7 µM -1% | [6]; [17] -9% | [6]; at 11.0 µM -5% | [6]; at 33.0 µM 60% | [7]; at 1.2 µM -5% | [7]; at 3.7 µM -6% | [7]; at 11.0 µM -5% | [7]; at 33.0 µM 42% | [8]; [17] 32% | [9]; at 1.2 µM -1% | [9]; at 3.7 µM -8% | [9]; at 11.0 µM -8% | [9]; at 33.0 µM -10% | [9]; at 100.0 µM 67% | [10]; [17] 5% | [10]; [18] 55% | [10]; at 50.0 µM 37.6% | [11]; at 1.2 µM -6% | [11]; at 3.7 µM -7% | [11]; [17] 10% | [11]; at 11.0 µM -6% | [11]; at 33.0 µM 54% | [12]; at 1.2 µM 0% | [12]; at 3.7 µM 1% | [12]; at 11.0 µM 2% | [12]; at 33.0 µM 39% | [13]; at 1.2 µM 0% | [13]; at 3.7 µM 1% | [13]; at 11.0 µM 1% | [13]; at 33.0 µM 52% | [14]; at 1.2 µM 0% | [14]; at 3.7 µM 4% | [14]; at 11.0 µM 17% | [15]; [17] 51% | [16]; at 1.2 µM -1% | [16]; at 3.7 µM 0% | [16]; at 11.0 µM -5% | [16]; at 33.0 µM 40%
